Activity calls are given as the source filed them. The calls were made as follows: active = hit-call score of the fitted dose curve at least 0.9, where 1 is the maximum; inactive = score below 0.9.

Read-out in one experiment: Interferon-gamma inducible Protein 10 (IP10), CXCL10 (gene 3627)
Briefly: BSK_BE3C_IP10: BioMAP Diversity Plus: BE3C Assay for Interferon-gamma inducible Protein 10 (IP10) Biomarker Activity (AID 2283034). The following applies: primary human bronchial epithelial cells; actives raise or lower the signal. In outline: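 Primary human bronchial epithelial cells, with IP-10 measured by ELISA 24 hours after chemical dosing. Bidirectional fit against DMSO; cytotoxicity checked by SRB total protein staining in parallel cultures.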
Consider `O=C1C=CC(=O)c2ccccc21`, for which the AC50 is 2.01 µM (active).

For `Cc1cc(Cl)ccc1N`, the result was inactive. Still for that read-out and setting: for `O=C(Cc1ccccc1)OCCc1ccccc1` the value was “inactive”. With `O=c1oc2ccccc2c(O)c1C(CC(O)c1ccc(-c2ccc(Br)cc2)cc1)c1ccccc1` (stereo not drawn), the AC50 is 5.4 µM (active). As to `Oc1ccc(Cc2ccc(O)cc2)cc1`, the result was inactive. As to `Cc1c([N+](=O)[O-])c(C)c([N+](=O)[O-])c(C(C)(C)C)c1[N+](=O)[O-]`, the outcome was inactive. The same measure, in the same setting: in the case of `CC(C)(COCC1CO1)COCC1CO1` (stereo not drawn) it was “inactive”. On to `CCOC(=O)CC(=O)CCl`, for which the AC50 is 20 µM (active).

With `CCCCCCCCCCCCN(C)C`, the result was inactive. Turning to `CCOP(=S)(OCC)SCS(=O)(=O)C(C)(C)C`, the result was inactive.

Read-out in another experiment: Monokine induced gamma interferon (MIG), CXCL9 (gene 4283)
Briefly: BSK_BE3C_MIG: BioMAP Diversity Plus: BE3C Assay for Monokine induced gamma interferon (MIG) Biomarker Activity (AID 2283035). The following applies: primary human bronchial epithelial cells; actives raise or lower the signal. In outline:
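Primary human bronchial epithelial cells treated for 24 h; MIG levels measured by ELISA, fitted bidirectionally versus DMSO. Parallel SRB total-protein staining assessed cytotoxicity.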
As for `O=C(O)C1(c2ccc3c(c2)OC[C@H](Cc2ccc(-c4ccccc4)cc2)[C@H]3O)CCCC1`, the AC50 was 19.9 µM (active). Consider `N#Cc1cccnc1`, for which the outcome was inactive. In the case of `Cc1cc(Cl)ccc1OC(C)C(=O)O` (stereo not drawn), the result was inactive. The same measure, in the same setting: in the case of `O=C(CCl)NCO` it was “inactive”. As to `Nc1c(Oc2ccccc2)cc(O)c2c1C(=O)c1ccccc1C2=O`, the result was inactive.

Turning to `Oc1cc(Cl)c(Cl)cc1Cl`, the outcome was inactive. For the compound `C[C@]12CC[C@@H](O)C[C@@H]1CC[C@@H]1[C@@H]2CC[C@]2(C)C(=O)CC[C@@H]12`, the result was inactive. Same read-out and setting: in the case of `CCC(C)(C#N)N=NC(C)(C#N)CC` (stereo not drawn) it was “inactive”. Consider `NC(=O)CCl`, for which the outcome was inactive. Consider `CCCCN(CCCC)C(=S)[S-].CCCCN(CCCC)C(=S)[S-].[Ni+2]`, for which the outcome was inactive. Consider `CCCCOC(=O)COC(=O)c1ccccc1C(=O)OCCCC`, for which the outcome was inactive. `CCCCCCCCCCCCc1cccc(S(=O)(=O)O)c1`: the AC50 was 30.1 µM (active). `O=C(N[C@H]1CN2CCC1CC2)c1ccc2c(c1)OCCO2`: the result was inactive.

As a reminder, the AC50 is the concentration at which the activity in the assay is half-maximal.
